Where “and” joins values, the source holds several entries; their conditions need not be identical. Equal entries are not always repeated.
How the values were obtained:
Assay type in all cases: functional
[1] = tested on: Plasmodium falciparum; test: GSK_TCMDC: Inhibition of Plasmodium falciparum 3D7 in whole red blood cells, using parasite LDH activity as an index of growth. Test compounds present at 2uM
[2] = tested on: Plasmodium falciparum; test: GSK_TCMDC: Inhibition of Plasmodium falciparum Dd2 in whole red blood cells, using parasite LDH activity as an index of growth. Test compounds present at 2uM
[3] = tested on: HepG2; test: GSK_TCMDC: Percent inhibition of human HepG2 cell line. Test compounds present at 10uM.

Row | SMILES | Inhibition [1] | Inhibition [2] | Inhibition [3]
1 | CCn1c(CN2CCC(C)CC2)nc2cc(NC(=O)c3cccs3)ccc21 | 91% | 95% | 40%
2 | CCCCC(=O)Nc1cc(=O)[nH]c2nc(-c3ccc(Cl)cc3)nn12 | 89% | 77% | 1%
3 | CCCCN(Cc1cc(Cl)c(OC)c(OC)c1)c1ccc(C(O)(C(F)(F)F)C(F)(F)F)cc1.O=C(O)C(F)(F)F | 98% | 73% | 3%
4 | O=C(O)C(F)(F)F.O=[N+]([O-])c1cccc(CNC2CCN(Cc3ccc(C(F)(F)F)cc3)CC2)c1 | 99% | 28% | 0%
5 | CSc1nccc(-c2ccc3ccnc(N)c3c2)n1 | 100% | 98% | 30%
6 | COCC(=O)Nc1nc2ccccc2[nH]1 | 98% | 1% | 0%
7 | CC1CCN(CC[C@H]2CCCN2S(=O)(=O)c2cccc(NC(=O)Nc3ccc(C(F)(F)F)cc3)c2)CC1 | 100% | 41% | 12%
8 | CCC(C)(C)C1CCc2[nH]c3ccccc3c(=O)c2C1 (stereo not drawn) | 97% | 96% | 16%
9 | c1ccc2c(NCCc3c[nH]cn3)c3ccccc3nc2c1 | 91% | 0% | 20%
10 | O=C(Nc1ccccc1F)N(CCCn1ccnc1)Cc1csc(-c2ccc(CNCc3ccccc3)cc2)n1.O=C(O)C(F)(F)F | 93% | 26% | 24%
11 | COc1c(C2CCN(CCCCNC(=O)c3ccc(-c4ccc(C(=O)C(F)(F)F)cc4)cc3)CC2)ccc2c1CCCC2 | 81% | 33% | 99%
12 | O=C(NCC1CCN(C/C=C/c2ccccc2)CC1)Nc1ccc(Oc2ccccc2)cc1 | 83% | 11% | 40%
13 | CCOc1ccc(C(=O)Nc2ccc(-c3nc4ccccc4[nH]3)cc2)cc1[N+](=O)[O-] | 100% | 70% | 22%
14 | Cc1ccc(O)cc1Nc1ccnc2cc(-c3nccs3)ccc12.Cl | 100% | 83% | 63%
15 | C=CCN(c1nc(NC)nc(NCc2c(OC)cccc2OC)n1)C1CCCC1 | 85% | 70% | 18%
16 | CS(=O)(=O)c1ccc2[nH]c(-c3cc(-c4cccc(F)c4)cnc3N)nc2c1.O=C(O)C(F)(F)F | 100% | 71% | 33%
17 | Cc1cccc2nc(-c3cccc(-c4ccc(NC(=O)COc5ccccc5C(N)=O)cc4)c3)[nH]c12 | 100% | 47% | 18%
18 | CCc1cc(NC2CCN(C)CC2)nc(Nc2ccc(C)cc2)n1 | 95% | 11% | 3%
19 | Nc1nc(-c2ccccn2)nc(-n2nc(-c3cccc(C(F)(F)F)c3)cc2N)n1.O=C(O)C(F)(F)F | 87% | 74% | 14%
20 | CCNc1cc(C(=O)N[C@@H](Cc2ccccc2)[C@H](O)CNC2C3CC4CC(C3)CC2C4)cc(N2CCCCS2(=O)=O)c1.Cl (stereo partly drawn) | 97% | 96% | 0%
21 | CC(C)(C)OC(=O)NCc1ccc(Nc2nnc(-c3ccc(OCC(=O)NCc4cc(C(F)(F)F)cc(C(F)(F)F)c4)c([N+](=O)[O-])c3)o2)cc1 | 97% | 92% | 24%

Row | SMILES | Inhibition [1] | Inhibition [2] | Inhibition [3]
22 | Cc1ccc(-c2nnc(Nc3ccc(C(=O)N4CCCCC4)cc3)c3ccccc23)cc1S(=O)(=O)NCC1CCCO1 (stereo not drawn) | 99% | 99% | 0%
23 | O=C(c1ccc(Cl)cc1)N1CCCC(C(=O)N(Cc2nnc(-c3ccccc3Cl)o2)C2CC2)C1 (stereo not drawn) | 95% | 96% | 10%
24 | O=C(Nc1ccc(Cl)cc1)Nc1ccc(Cn2ncc(N3CCCNCC3)c(Cl)c2=O)cc1.O=C(O)C(F)(F)F | 85% | 11% | 49%
25 | Cl.N#Cc1ccc2c(c1)CCN(CCC1CCC(NC(=O)/C=C/c3ccc(Cl)c(Cl)c3)CC1)CC2 (stereo not drawn) | 100% | 51% | 31%
26 | Cc1ccccc1C1CCN(c2ccc(C(=O)NC3CC3)cn2)CC1.O=C(O)C(F)(F)F | 95% | 95% | 17%
27 | COC(=O)c1ccc(CCCNCC(O)c2cccc(C(F)(F)F)c2)cc1 (stereo not drawn) | 97% | 88% | 0%
28 | CN(C)CCC1CCCc2ccc(NC(=O)Nc3cccc(Cl)c3Cl)cc21.Cl (stereo not drawn) | 93% | 11% | 44%
29 | O=C(CC(c1ccccc1)c1ccccc1O)N1CCOCC1 (stereo not drawn) | 84% | 5% | 30%
30 | CCn1ncc2c(N3CCCC3=O)cc(C(=O)N[C@@H](Cc3ccccc3)[C@H](O)CNC(C)(C)c3cccc(OC)c3)cc21 | 98% | 97% | 6%
31 | CC(C)CNCc1ccc(-c2cccc(CNC3CCN(Cc4ccccc4)CC3)c2)cc1.O=C(O)C(F)(F)F | 100% | 100% | 34%
32 | Cl.c1ccc(CC2=NCCN2)cc1 [TOLAZOLINE HYDROCHLORIDE] | 94% | 0% | 3%
33 | O=C(Cc1cc(F)cc(F)c1)NC1CCN(c2ccnc3cc(Cl)ccc23)C1.O=C(O)C(F)(F)F (stereo not drawn) | 82% | 100% | 13%
34 | CC(=O)c1ccc(NC(=O)NNC(=O)c2ccc(CCN3CCC(c4nc(COCC(F)(F)F)c(-c5ccc(F)cc5)o4)CC3)cc2)cc1 | 96% | 27% | 17%
35 | FC(F)(F)c1cccc(N=C(S)NN=Cc2ccccn2)c1 | 100% | 99% | 29%
36 | Cl.Clc1ccc(OCCC2CCN(CCCCCCN3CCCCC3)CC2)cc1Cl | 97% | 36% | 86%
37 | Fc1ccc2[nH]c3c(NCCN4CCCCC4)ncnc3c2c1 | 99% | 44% | 24%
38 | O=C(Nc1cccnc1)c1cc(C(=O)Nc2cccnc2)cc([N+](=O)[O-])c1 | 100% | 100% | 0%
39 | Cc1cccc2nc(-c3cccc(-c4cccc(NC(=O)NC5CC5c5ccccc5)c4)c3)[nH]c12 (stereo not drawn) | 98% | 28% | 0%
40 | O=C(c1c(-c2[nH]c3ccccc3c2C(=O)C(F)(F)F)[nH]c2ccccc12)C(F)(F)F | 97% | 99% | 18%
41 | CCn1c(-c2nonc2N)nc2c(-c3cccc(NC(=O)Nc4cccc(C(F)(F)F)c4)c3)ncc(OCCCN)c21.O=C(O)C(F)(F)F | 95% | 70% | 21%
42 | O=C(/C=C/c1ccc(Cl)c(Cl)c1)NCCCCCCN1CCN(C(=O)Nc2ccc(Cl)c(Cl)c2)CC1 | 88% | 0% | 23%

Row | SMILES | Inhibition [1] | Inhibition [2] | Inhibition [3]
43 | CC1(C)NC(N)=NC(=N)N1OCc1cc(Cl)cc2c1OCOC2.Cl | 95% | 64% | 65%
44 | CC(C)(C)C1CCc2onc(C(=O)Nc3cc(Cl)ccc3O)c2C1 (stereo not drawn) | 98% | 82% | 5%
45 | Cc1cccc2nc(-c3ccc(-c4cccc(NC(=O)NCc5ccccc5)c4)cc3)[nH]c12 | 95% | 0% | 25%
46 | CC(C)CNCc1ccc(-c2cccc(CN(CCCN3CCN(C)CC3)C(=O)/C=C/c3ccccc3)c2)cc1.O=C(O)C(F)(F)F | 95% | 93% | 43%
47 | CN1CCN(c2cc(NC(=O)Nc3cccc(Cl)c3Cl)ccc2Cl)CC1.Cl | 100% | 21% | 2%
48 | Cl.Nc1ncnc2occ(-c3ccc(NC(=O)Nc4cc(C(F)(F)F)ccc4F)cc3)c12 [GW770249A] | 99% | 99% | 57%
49 | CCC(=O)N1CCc2cc(Br)cc(S(=O)(=O)N3CC(C)CC(C)C3)c21 (stereo not drawn) | 85% | 84% | 5%
50 | O=C(NCc1ccc(Cl)c(Cl)c1)c1ccc(-c2nc3cc(F)c(F)cc3[nH]2)cc1 | 81% | 12% | 0%
51 | C=CCc1cc(Cc2cnc(N)nc2N)c2ccc(C)nc2c1OC | 96% | 0% | 11%
52 | Br.c1ccc(-c2ccc(-c3csc(Nc4ccncc4)n3)cc2)cc1 | 100% | 97% | 30%
53 | C=C[C@H]1CN2CC[C@H]1C[C@H]2[C@H](O)c1ccnc2ccc(OC)cc12.Cl [QUININE HYDROCHLORIDE] | 99% and 100% | 79% and 99% | 13% and 0%
54 | CO/C(=C\C=C\c1cc2cc(Cl)c(Cl)cc2[nH]1)C(=O)NC1CC2CCCC(C1)N2C (stereo not drawn) | 93% | 51% | 42%
55 | Oc1cccc(Nc2nc(NCc3ccccc3)c3ccccc3n2)c1 | 95% | 99% | 21%
56 | O=C(N[C@@H](CC1CCCCC1)C(=O)NCCN1CCCC1)c1ccc(O)c(-c2cccc(C(F)(F)F)c2)c1 | 99% | 55% | 0%
57 | Cc1cc(NC(=O)CCN2CCN(c3cccc(Cl)c3Cl)CC2)ccc1N1CCN(C(C)C)CC1.Cl | 99% | 8% | 82%
58 | COC(=O)c1cccc(CNCc2ccc(-c3ccc(-c4nc5cc(C(F)(F)F)ccc5[nH]4)s3)cc2)c1.O=C(O)C(F)(F)F | 100% | 96% | 34%
59 | O=C(NCCc1ccc(O)cc1)n1c2ccccc2c2ccccc21 | 83% | 76% | 3%
60 | CC1CNC(c2cccc(NC(=O)Nc3cccc(C4=NC(C)CN4)c3)c2)=N1.Cl (stereo not drawn) | 94% | 98% | 7%
61 | O=C(O)C[C@H](NC(=O)CCCNC(=O)c1cccc(-c2ccc(Cl)c(Cl)c2)c1)C(=O)O | 91% | 0% | 5%
